Bioassay records deposited in PubChem BioAssay by National Center for Advancing Translational Sciences (NCATS).
This is a sample that favours compounds with a hit; in the whole collection about 3.2% have one here.
LmPK inhibitor = inhibitors of Leishmania mexicana pyruvate kinase. purified LmPK, Kinase-Glo ATP luminescence, 1 h. Potency, µM (doses to about 57.5 µM), most hits filed as inhibitors. 290,000 compounds, 0.37% hits. AID 1721
Target sequence (Q27686 whole entry, looked up): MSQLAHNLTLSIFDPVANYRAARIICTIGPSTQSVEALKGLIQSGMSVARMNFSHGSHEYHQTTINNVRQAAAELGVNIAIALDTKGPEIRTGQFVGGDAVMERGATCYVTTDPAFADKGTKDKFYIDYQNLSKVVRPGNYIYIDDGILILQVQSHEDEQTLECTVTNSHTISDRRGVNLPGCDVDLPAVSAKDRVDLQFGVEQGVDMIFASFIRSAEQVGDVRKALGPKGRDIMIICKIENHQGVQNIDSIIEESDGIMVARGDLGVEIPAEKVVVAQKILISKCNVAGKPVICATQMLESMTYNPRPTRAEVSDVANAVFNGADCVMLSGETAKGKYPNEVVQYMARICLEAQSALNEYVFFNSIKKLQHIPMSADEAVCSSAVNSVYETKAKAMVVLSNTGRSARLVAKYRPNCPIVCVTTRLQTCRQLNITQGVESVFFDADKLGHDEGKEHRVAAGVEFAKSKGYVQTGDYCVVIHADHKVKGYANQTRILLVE
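Purified LmPK (0.1 nM) converted ADP (0.1 mM) to ATP with PEP (0.5 mM) in imidazole buffer pH 7.2 with KCl and MgCl2, 1 h at room temperature. ATP was read by Kinase-Glo luminescence; data normalized to uninhibited and no-enzyme controls.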
Sm TGR block = inhibitors of Schistosoma mansoni thioredoxin glutathione reductase. Q962Y6. 360,000 compounds, 3% hits. purified TGR, DTNB reduction, TNB absorbance 405 nm. Potency, µM (top dose mostly 114 µM), most hits filed as inhibitors; note: nearly all actives have a fitted effect of over 60% in size
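TGR 20 nM + NADPH 100 uM (dispensed conc.), cpd preinc 15 min RT; start with NADPH (500 uM addition) then DTNB (15 mM addition). Kinetic TNB absorbance, 405 nm filter. Four-parameter Hill fit across titration.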
AMA1 RON2 block = inhibitors of Plasmodium falciparum AMA1-RON2 interaction; AlphaScreen AMA1-biotinylated RON2 peptide binding; Potency, µM (highest dose often 58.2 µM), actives largely listed as inhibitors; 360,000 compounds, 0.2% hits; note: nearly all actives have a fitted effect of over 45% in size
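AMA1 (3D7) with his tag at 25 nM final met compounds first, then biotinylated RON2 peptide at 25 nM; detection used donor plus acceptor beads, 10 µg/mL apiece, read by AlphaScreen after 30 min at room temperature.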
RE007 growth inh = less growth of the S. pombe RE007 Vpr strain; Potency, µM (titrated, usually from 92.2 µM), most hits filed as inhibitors; 360,000 compounds, 0.21% hits; S. pombe RE007 Vpr strain, BacTiter-Glo ATP luminescence, 24 h; active = well fitted falling curve with a large enough effect; inconclusive = small, poorly fitted or top-dose-only effect; inactive = no such curve, though single readings can be large or run the other way; note: nearly all actives have a fitted effect of over 50% in size
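Fission yeast RE007 carrying one integrated HIV-1 vpr copy, seeded at OD 0.01 in PMG+AL medium with 23 nL pinned compound. Grown 24 h at 30 degrees; viability read by BacTiter-Glo luminescence after 5 min.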
TbPYK inhibitor = inhibitors of Trypanosoma brucei pyruvate kinase; Q57TT1; TbPYK enzyme, Kinase-Glo Plus ATP luminescence, 45 min; Potency, µM (titrated, usually from 76.8 µM), usual class: inhibitors; 410,000 compounds, 0.12% hits; AID 624173; note: nearly all actives have a fitted effect of over 50% in size
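Activity of T. brucei pyruvate kinase was followed by Kinase-Glo Plus luminescence after the enzyme reacted 45 min at room temperature with 130 uM ADP (final) and substrate. Test compounds were added before ADP at multiple concentrations.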
Large screens that a line does not name were inactive. Unless noted, calls come from the whole dose curve; as a rule, active = well fitted curve in the direction sought with a large enough effect; inconclusive = small, poorly fitted or top-dose-only effect, or another doubt; inactive = no such curve, though single readings can be large; an effect the other way counts as inactive or inconclusive.

COc1ccc(NC(=O)Cn2ccn(Cc3ccccc3)c(=O)c2=O)cc1Cl	none (no result: LmPK inhibitor, AMA1 RON2 block, RE007 growth inh)
COC(=O)C1=C(C(=O)OC)[C@@H]2Nc3ccccc3[C@@]23C[C@@H](C(=O)OC)N(S(=O)(=O)c2ccc4c(c2)OCCN4C)C3=N1	none (no result: Sm TGR block, AMA1 RON2 block, RE007 growth inh, TbPYK inhibitor)
CC1(C)CC(=O)C(C(c2ccc(F)cc2)C2C(=O)CC(C)(C)CC2=O)C(=O)C1	Sm TGR block 45µM
Cc1ccc(NC(=O)Cn2cccc2)cc1Cl	Sm TGR block 32µM
COc1ccc(-c2ccc(CCC(=O)O)n2NC(=O)c2cccs2)cc1	none
Cc1cc(C)cc(NS(=O)(=O)c2ccc(N3CCCCS3(=O)=O)cc2)c1	none (no result: LmPK inhibitor, AMA1 RON2 block, RE007 growth inh)
COc1ccc(OC)c(C(=O)CN2CCN(S(=O)(=O)c3ccc(Br)cc3)CC2)c1	none
O=c1oc2ccccc2c(N2CCCCC2)c1CN1CCCCC1	Sm TGR block 17.8µM, RE007 growth inh inconclusive
CNc1nc(NCc2ccc(C)cc2C)c2sccc2n1	RE007 growth inh inconclusive (no result: LmPK inhibitor, Sm TGR block)
COC(=O)c1ccccc1NC(=O)/C=C/c1ccco1	Sm TGR block 40µM
CCOc1ccc(NC(=O)Cn2c(=O)n(CC(=O)NCCc3ccccc3)c(=O)c3sccc32)cc1	none (no result: LmPK inhibitor, AMA1 RON2 block, RE007 growth inh)
COc1cc(NC(=O)C(C)C)ccc1NC(=O)c1ccco1	none
CN(C)S(=O)(=O)c1ccc2c(c1)/C(=C/c1cc3c([nH]1)CCCC3)C(=O)N2	Sm TGR block 50µM (no result: LmPK inhibitor)
CCC(=O)Nc1c2c(nn1-c1ccc(C)cc1C)CSC2	Sm TGR block inconclusive
O=C(c1ccco1)N1CCN(c2ncnc3sc4c(c23)CCC4)CC1	Sm TGR block 11.2µM
CC1(OC(=O)C2CCCC2)C(=O)C=C2C=C(c3ccsc3)OC=C2C1=O (centres undefined)	Sm TGR block 45µM
O=C(Cn1cc(C(=O)COc2ccccc2)c2ccccc21)NCc1ccco1	Sm TGR block 40µM
CCOC(=O)c1cc(OC(=O)c2cccs2)n(-c2ccccc2)n1	Sm TGR block 40µM
O=C1c2c([N+](=O)[O-])cc([N+](=O)[O-])cc2S(=O)N1Cc1ccccc1 (centres undefined)	Sm TGR block 39.8µM, TbPYK inhibitor inconclusive
O=C(COC(=O)CCSc1ccccc1Cl)NCc1ccco1	Sm TGR block 40µM
Cc1cccc(N2CCN(S(=O)(=O)c3ccc(F)c(C(=O)Nc4ccc(C(C)C)cc4)c3)CC2)c1C	none (no result: LmPK inhibitor, AMA1 RON2 block, RE007 growth inh)
COc1ccc(-n2nc3c(c2NC(=O)COc2cccc(OC)c2)CS(=O)(=O)C3)cc1	Sm TGR block 32µM
Cc1cccc(NC(c2ccccc2C)c2ccc3ccc(C)nc3c2O)n1 (centres undefined)	Sm TGR block 3.55µM (no result: LmPK inhibitor, AMA1 RON2 block, RE007 growth inh)
CS(=O)(=O)c1ccc(C(=O)OC2CCOC2=O)cc1[N+](=O)[O-] (centres undefined)	Sm TGR block 2.8µM
CC(C)CSc1ccccc1NC(=O)c1sc2nc(-c3ccncc3)ccc2c1N	none (no result: LmPK inhibitor, AMA1 RON2 block, RE007 growth inh)
COc1cc2c(cc1OC)C(c1cc(Br)ccc1O)N(C(C)=O)CC2 (centres undefined)	none (no result: LmPK inhibitor, Sm TGR block)
Cn1c(O)c(C(c2ccncc2)c2c(O)n(C)c(=S)n(C)c2=O)c(=O)n(C)c1=S	Sm TGR block 16µM
CCOC(=O)c1[nH]c(=O)[nH]c1CSc1nc(C)cc(C)n1	Sm TGR block 35µM
Cc1cc(Cl)ccc1NC(=O)CN1C(=O)CSc2ccc(S(=O)(=O)N(C)C)cc21	none (no result: LmPK inhibitor, AMA1 RON2 block, RE007 growth inh)
COC(=O)CCCC1=CC2=CC(=O)C(C)(OC(=O)C3CCCC3)C(=O)C2=CO1 (centres undefined)	none
Cc1c(-c2ccc(F)cc2)nc(N)c(C#N)c1-c1cccs1	none
Cc1ccc(NC2Sc3ccccc3NC2=O)cc1 (centres undefined)	TbPYK inhibitor 14µM
COc1cccc(CN2C(=O)c3ccccc3Sc3ccc(C(=O)NCc4ccccc4)cc32)c1	none (no result: LmPK inhibitor, AMA1 RON2 block, RE007 growth inh)
N#C/C(=C/c1ccc(Br)o1)C(N)=S	Sm TGR block 3.5µM (no result: AMA1 RON2 block, RE007 growth inh, TbPYK inhibitor)
COc1ccccc1N1CSC2=C(C#N)C(c3ccc(SC)cc3)CC(=O)N2C1 (centres undefined)	Sm TGR block inconclusive, TbPYK inhibitor 18µM
Oc1ccc(/C=N/Nc2nccnc2Cl)cc1	LmPK inhibitor 5.01µM, RE007 growth inh inconclusive, TbPYK inhibitor inconclusive
